# Reference: PubChem BioAssay AID1347426 (Functional Genomics Laboratory (NCATS/FGL), 2020)
# About 1,400 (4.5%) of roughly 31,000 sequences were called active.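 The calls were made as follows: active = median seed-adjusted z-score above 1 or below -1; inactive = the rest.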 Many of the other results were omitted from the sample, so actives are more common in it than they were.
# Assay: Novel Modifiers of Survival Motor Neuron (SMN) Protein: Gene Identification via Genome-wide siRNA Screen;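 also: luminescence tracks full-length SMN protein made from the SMN2 reporter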
# Settings: HEK293T SMN2-luciferase reporter, siRNA knockdown, 72 h; actives lie on both sides
# Summary of the method: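 Steps: spot 1 pmol siRNA, add Lipofectamine RNAiMax in serum-free DMEM, seed HEK293T SMN2–luciferase reporter cells; incubate 72 h at 37 °C; add ONE-Glo; normalize luminescence to control siRNA, log10, MAD. Candidates: |MAD| > 1.0.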
row,Sequence,median seed-adjusted z-score
1,GCUUUUAUCCUAGACAUCATT against PAQR8,0 (inactive)
2,UCAACUGCCCAUACACUUATT against LOC647743,-0.203 (inactive)
3,AUGCUGAUCAGGAAAAGUATT against TEX13A,-1.22 (active)
4,GCUGGAAUCUAACAAUAGATT against ROCK2,-0.149 (inactive)
5,CAGUCAACCUGAUUUGAGATT against SOX7,-0.387 (inactive)
6,GCAGGAGCUGUAUUUGAUGTT against NUDT6,0.281 (inactive)
7,GGACUAAACUACCUCCAAATT against KCNE3,-1.33 (active)
8,CUUUAACUGGGAUCACUGUTT against FOLR3,0 (inactive)
9,UGGUGCUGUUGGUAAAACATT against CDC42,-0.0938 (inactive)
10,ACAGGCCUGUGAAACCCUATT against PEX5,-0.0414 (inactive)
11,UCAGCUCCAUUAAUAGAAUTT against PAX8,0 (inactive)
12,CCAUUGUCACGGGCUUGUATT against ENPP3,0.66 (inactive)
13,GCUUUACAACAAUCACAUATT against AMIGO2,-0.258 (inactive)
14,GCAAUGAACACCAUCCGAATT against KEAP1,0.207 (inactive)
15,GGUGCGGCCCUAUUACUUUTT against RPUSD2,-0.215 (inactive)
16,GGAACCUGGAGAUAUCAUUTT against FUT8,0.464 (inactive)
17,GGCUUAUGGAGGACCCUAUTT against NCOR1,0.0767 (inactive)
18,CAGCAGAACGUGUACGAGATT against ZBTB7A,-0.344 (inactive)
19,GCAUGACUAUGUCAAGAAATT against MCM3,0.339 (inactive)
20,AGAUGAGAACUCUAAGCAATT against CHRM2,0.053 (inactive)
21,AGACUGUAUUGCAGGGUGATT against MAFK,1.73 (active)
22,GCUCUGUAAUAGUCGACUATT against TOPBP1,0.0888 (inactive)

row,Sequence,median seed-adjusted z-score
1,GAUCCAUAGUACACGAAUATT against ADAM7,-0.0638 (inactive)
2,GUAUCACUCUUAGAAUCCATT against GP1BA,0.0803 (inactive)
3,GAAAGAAGAAUAUACUGAUTT against RBBP6,-0.212 (inactive)
4,GCAAGGUUCCUAGCGUGUATT against VCAM1,0.19 (inactive)
5,CUUCUGAACUCGGUCCUCATT against SLC5A5,1.01 (active)
6,GGAUGUUGUUUAUCGAGGATT against MED21,-1.3 (active)
7,CCACACUGGUGAUAGACCATT against ZNF384,-0.132 (inactive)
8,CACAGAUUCGAGAAAUUCATT against SF3B1,-3.65 (active)
9,GGAGUUAUCUGGUGACAAUTT against UROS,-0.248 (inactive)
10,GAAGAGUGGUACUACCAGATT against BACE2,0.0853 (inactive)
11,GACAAUCGACCGAAAGCAATT against PPP4C,1.15 (active)
12,CGCGGAAACUUGUCCCUAUTT against SP2,-0.617 (inactive)
13,ACAUGAUCAUCAGUGUGAATT against FABP4,0.227 (inactive)
14,GGUUGCUACGGGAACAAUATT against ARSD,-0.447 (inactive)
15,AGAACUGCGUGACUAUACATT against ZNF417,0.0205 (inactive)
16,CUUAAGAUCCCACACCUCATT against SLC39A4,0.0304 (inactive)
17,GGGAAGUGGUAAAUAAAGATT against MCM7,0.0993 (inactive)
18,GGAAUUCGAGGAUUAUGCATT against HIAT1,-0.0612 (inactive)
19,GAAUUGACAAUCUCAUAGATT against MCCC2,-0.0566 (inactive)
20,GUAUUUCGAGUAAGUCUAATT against TTPA,-0.208 (inactive)
21,GCAUUUGAGCAUGAAAAUATT against VPS29,-0.408 (inactive)
22,GGAUAGUAUGAAUGAUCAATT against SRP54,0.203 (inactive)

row,Sequence,median seed-adjusted z-score
1,GAGAUUCAUCGGUUCAAUATT against WRNIP1,0.00972 (inactive)
2,CAUUAACCAGUGAACGCAATT against AADAT,0.0891 (inactive)
3,GGAACGCAGUCAGAUUUGATT against CA5B,0.317 (inactive)
4,UGGUCAACUAGAAUACAUATT against RGPD5,-0.0931 (inactive)
5,GGAGUGAUGAUAACGAGGATT against LATS1,0 (inactive)
6,GGAGAUCUGCUACUAAACATT against PSMD6,-1.03 (active)
7,CAAGAGCACCGGUAAGGAATT against HSPA2,-0.0343 (inactive)
8,CUGCAGAUCUUGUGACAGATT against IMPA2,0.0513 (inactive)
9,GCUAAACAGUUCGCAAGGATT against IGF2R,0.274 (inactive)
10,GGAAUACAGUGACGACAAATT against ING5,-0.193 (inactive)
11,GGGAAUGACUGGAAGACGATT against TTF1,1.76 (active)
12,AGGAGAUUCUGAACAGGCUTT against GPR26,-1.33 (active)
13,CCACGUUUUGAUCAACAAUTT against RDH11,-0.241 (inactive)
14,GAACCUGGAUCACAUAAUATT against DFFB,0.242 (inactive)
15,GACAGAAGAUCAAUAUGAATT against ETS2,0.636 (inactive)
16,GGAUAUUACAGCUAUUUGATT against USP10,0.182 (inactive)
17,AGACCGACGUGAAAGAGGATT against HAND2,0.0864 (inactive)
18,GGCUUAUGGAGAUAUGAAUTT against PPFIA2,0.176 (inactive)
19,GAGACAAGCUUCAACCACATT against SERPINA5,-1.01 (active)
20,CCCUCUCACCAUUACUUCATT against CRYAB,0.354 (inactive)
21,GGAUGGAGACUACGAGUUUTT against STK4,0.652 (inactive)
22,GCCUCACCGUCUAUGUACATT against CD200,-0.0135 (inactive)

row,Sequence,median seed-adjusted z-score
1,GCUUCUUAGCUGAGGAAAATT against RDH11,-0.241 (inactive)
2,CUGCCGCAAUGACAACAAATT against TRIM42,-0.153 (inactive)
3,CCUUGACUGUGGACAACAATT against PURA,-0.0185 (inactive)
4,GGACUACAAAGGUUCUCGATT against CDH18,0.21 (inactive)
5,CCACUCUCAUUGUGACUGATT against DDX54,0 (inactive)
6,CGAUAAUCUGGGCUACAGATT against ADD1,-0.0129 (inactive)
7,GGACCUUGGAUUAUCUGAATT against YME1L1,0.131 (inactive)
8,CAAAUUGAGUCACUCUUAATT against MGAT2,-0.124 (inactive)
9,CAAAAUCCUUUGUGAGUAATT against GPR174,-0.324 (inactive)
10,GUGUCGAGCUUGCAACUGUTT against LAMC2,-0.186 (inactive)
11,GGAAUCGUGGAGAAUAUGATT against NUBP2,-0.21 (inactive)
12,GGAAUUCGAUGGGAACUUUTT against CACHD1,0.119 (inactive)
13,GCUUAUUAGCCUCCAAUUUTT against ZSCAN5A,0.31 (inactive)
14,CAGGUAUUGUGGAAAGUAUTT against ADH4,-0.0991 (inactive)
15,GAGUGGAAGUGUACCAACATT against HCFC1,1.47 (active)
16,UAGCUUCGGUGAUCAAGAATT against ANXA9,0.055 (inactive)
17,GAAUCUAUGAGCUUCGAAATT against PSMB5,-1.37 (active)
18,UCCACUGACUCGUAAAGUUTT against PROK2,-0.00826 (inactive)
19,GGGAAGGCAAUAAAACUUATT against TAAR9,-1.07 (active)
20,GUAUCAAUCUUUGCGGAUATT against KL,-0.267 (inactive)
21,CAAGGACACUUCAUCGUGATT against AVPR2,-0.262 (inactive)
22,CAAGAUGCUGGAUAAGGAATT against GYS1,0.874 (inactive)

row,Sequence,median seed-adjusted z-score
1,CCACGCUCAUCAUCUCCAATT against SLC4A2,-0.539 (inactive)
2,CGCUAUGAUCUGUACCACATT against TMEM147,0.233 (inactive)
3,GUGUAUCUAUGGAAGAGCATT against PSMD4,1.46 (active)
4,GGUGUUUGAUAUACAGAGGTT against RABL2A,0.794 (inactive)
5,GCUCCAACAUGGUCUACAATT against POLE,-1.55 (active)
6,CAGUGUGGAUACUAAUAAATT against PMVK,0.269 (inactive)
7,CAGACAGUAUGUUCGAAGATT against PPAT,-1.51 (active)
8,GGUGGUCCAUGAAAAAGCATT against SOD1,-0.8 (inactive)
9,CCAGUGAUGUAAGUUCUUATT against GCG,-1.18 (active)
10,CUACCGAGAUUUUAGAUGATT against POLE,-1.55 (active)
11,GGUGCUGGAGUUAAUCUUATT against TP53I3,0.244 (inactive)
12,CAUCCAUAAUUGGUGUAAATT against KIF20B,0 (inactive)
13,AAAUUAGAGUGAACAAGAATT against NFIC,0.72 (inactive)
14,GGACGACCACGGCUACAUUTT against CRYAA,-1.03 (active)
15,GCAUGGUAUUGGAAUAACUTT against CHEK1,-5.1 (active)
16,GCAAGACAAGUGUCGGGAATT against HSPA6,0.364 (inactive)
17,GCAUUUCUUGGGUUGGUGATT against GABPA,1.43 (active)
18,CAGUGCACAGUGAAACCAATT against ADAM11,0.102 (inactive)
19,CACCCAUGCUGACAGUGAATT against HLA-DMA,-0.00543 (inactive)
20,CGAAUGACAAGUGAUCUAATT against MDH1B,-1.13 (active)
21,CCAAGGUUUUGGAUAGCAATT against RHBDL2,0.0701 (inactive)
